Test results published in the supplement of paper PMC6805474.

Key:
[1] = system: Schistosoma mansoni schistosomula (LE); experiment: XTT viability relative to DMSO control; higher = more viable (less active); details: 72 h; 10 µM
Method: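 XTT/PMS was then added for a further 24 h (72 h total) and A450 was read. % viability = (sample - heat-killed control)/(DMSO control - heat-killed control) x 100, from duplicate wells in two independent experiments.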

[2] = system: Schistosoma mansoni schistosomula (NMRI); experiment: phenotypic severity score (0-4); higher = more antischistosomal effect, active = 2 or more; details: 10 µM
[3] = system: Schistosoma mansoni schistosomula (Liberian); experiment: drug effect (1 - score/DMSO control score) (fraction); higher = more antischistosomal effect, active = 0.5 or more; extreme values may be limits of the assay; details: 10 µM
Summary of the method: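 A plate was valid only if its 0.1% DMSO wells averaged a score of at least 2. Those wells ran beside duplicate wells in which 50 Liberian-strain Schistosoma mansoni schistosomula each, transformed mechanically from cercariae and pre-incubated at least 12 h, met 10 µM compound in Medium 199 with 5% FCS at 37 °C, 5% CO2. Scoring was visual at 10× at 24, 48 and 72 h, from 3 (normal) to 0 (dead) in quarter-point steps. Drug effect was derived from the mean test-well score against the mean DMSO-well score, with negatives set to zero.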
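For phenotypic severity score (0-4) in this document: visual microscopic scoring of shape, motility and density changes versus 0.5% DMSO solvent controls, one point per descriptor, degeneracy or death scored 4, mean of duplicate wells.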

SMILES	XTT viability [1] [%]	phenotypic severity score ([2]; 24 h)	phenotypic severity score ([2]; 48 h)	phenotypic severity score ([2]; 72 h)	drug effect ([3]; 24 h)	drug effect ([3]; 48 h)	drug effect ([3]; 72 h)
Cc1nn2c(O)c3c(nc2c1-c1ccc(F)cc1)CCCC3	113	0 (inactive)	0 (inactive)	0 (inactive)	0.409 (inactive)	0.45 (inactive)	0.509 (active)
COc1ccc(OC(C)C(=O)Nc2ccc(Cl)cc2C)cc1 (stereo not drawn)	97.2	0 (inactive)	0 (inactive)	0 (inactive)	0.182 (inactive)	0.35 (inactive)	0.345 (inactive)
COc1cc(Br)cc2cc(C(=O)Nc3cccc(C(F)(F)F)c3)c(=O)oc12	90.6	0 (inactive)	0 (inactive)	0 (inactive)	0.1 (inactive)	0.0556 (inactive)	0.0556 (inactive)
O=C(Nc1nnc(-c2ccc(Cl)cc2)o1)c1cccc(C(F)(F)F)c1	-9.98	0 (inactive)	4 (active)	4 (active)	0.0909 (inactive)	0.25 (inactive)	0.945 (active)
O=C(Nc1ccc(F)c(-c2nc3cc(-c4ccccc4)cnc3[nH]2)c1)N1CCCC1	111	0 (inactive)	4 (active)	4 (active)	0.676 (active)	0.667 (active)	0.875 (active)
Cc1ccc2[nH]c(C3CCCNC3)c(-c3ccncc3)c2c1 (stereo not drawn)	75.2	0 (inactive)	0 (inactive)	0 (inactive)	< 0 (inactive)	< 0 (inactive)	0.111 (inactive)
COc1ccc(-c2onc(C(F)(F)F)c2-c2ccc(Cl)cc2)c(O)c1	0.0885	0 (inactive)	0 (inactive)	0 (inactive)	0.15 (inactive)	0.167 (inactive)	0.188 (inactive)
O=C(Cn1ccnc1[N+](=O)[O-])NCc1ccccc1	89.2	0 (inactive)	0 (inactive)	0 (inactive)	0.15 (inactive)	0.243 (inactive)	0.222 (inactive)
O=C([C@@H](c1ccc(Cl)cc1)c1cccnc1)N1CCN(c2ccc(C(F)(F)F)cc2)CC1	46.8	0 (inactive)	2 (active)	4 (active)	0.75 (active)	0.722 (active)	0.75 (active)
CCCCS(=O)(=O)Nc1ccc2cnn(C)c2c1	141	0 (inactive)	0 (inactive)	0 (inactive)	0.0811 (inactive)	0.111 (inactive)	0.0625 (inactive)
CCC(Sc1nc2ccccc2o1)C(=O)Nc1nccs1 (stereo not drawn)	7.06	2 (active)	4 (active)	4 (active)	0.182 (inactive)	1 (active)	1 (active)
COc1cc(C2=NCCN2)ccc1-n1cc(-c2cccc(C3=NCCN3)c2)nn1	77.2	1 (inactive)	0 (inactive)	0 (inactive)	0.243 (inactive)	0.278 (inactive)	0.5 (active)
CC1(COc2ccc(N3CCC(Oc4ccc(OC(F)(F)F)cc4)CC3)cc2)Cn2cc([N+](=O)[O-])nc2O1 (stereo not drawn)	110	0 (inactive)	0 (inactive)	0 (inactive)	0.158 (inactive)	0.111 (inactive)	0.0625 (inactive)
Nc1ccc2ncnc(Nc3ccc(OCc4cccc(F)c4)c(Cl)c3)c2c1	55.9	4 (active)	4 (active)	4 (active)	0.3 (inactive)	0.622 (active)	0.879 (active)
O=C(NCCc1c[nH]c2ccccc12)c1cc2ccccc2oc1=O	91.2	1 (inactive)	0 (inactive)	0 (inactive)	0.182 (inactive)	0.4 (inactive)	0.455 (inactive)
COc1ccc(OC)c(NCc2ccc3nc(N)nc(N)c3c2Cl)c1	109	0 (inactive)	2 (active)	0 (inactive)	< 0 (inactive)	0.05 (inactive)	0.278 (inactive)
COC(=O)Nc1nc2cc(C(=O)c3ccccc3)ccc2[nH]1	71.1	0 (inactive)	0 (inactive)	0 (inactive)	0.15 (inactive)	0.189 (inactive)	0.278 (inactive)
O=C(Nc1nnc(-c2ccc(Cl)s2)o1)c1ccc(Cl)s1	-3.4	2 (active)	4 (active)	4 (active)	< 0 (inactive)	< 0 (inactive)	< 0 (inactive)
CC(=O)N(CCN(C(=O)c1ccc(F)cc1)c1ccccc1)c1ccccc1	117	1 (inactive)	0 (inactive)	0 (inactive)	0.1 (inactive)	0.027 (inactive)	0.0909 (inactive)
CC[C@@H]([C@H](C)O)n1ncn(-c2ccc(N3CCN(c4ccc(OC[C@@H]5CO[C@@](Cn6cncn6)(c6ccc(F)cc6F)C5)cc4)CC3)cc2)c1=O	88.8	3 (active)	4 (active)	4 (active)	0.2 (inactive)	0.243 (inactive)	0.556 (active)
C[C@H]1COc2c(N3CCN(C)CC3)c(F)cc3c(=O)c(C(=O)O)cn1c23	67.9	0 (inactive)	0 (inactive)	0 (inactive)	0.0455 (inactive)	0.05 (inactive)	0.0526 (inactive)
Cc1[nH]c2ccccc2c1C(c1cccs1)N1CCN(C)CC1 (stereo not drawn)	6.43	3 (active)	4 (active)	4 (active)	1 (active)	1 (active)	1 (active)
OC[C@H]1O[C@@H](n2c3ccc(Cl)cc3c3c(-c4cc5ccccc5o4)ncnc32)C(O)[C@H]1O (stereo partly drawn)	93.9	0 (inactive)	0 (inactive)	0 (inactive)	0.158 (inactive)	0.111 (inactive)	< 0 (inactive)
C[C@@H]1[C@H](O)[C@@H](C)/C=C/C=C/C=C/C=C/C=C/C=C/C=C/[C@H](O[C@@H]2O[C@H](C)[C@@H](O)[C@H](N)[C@@H]2O)C[C@@H]2O[C@](O)(C[C@@H](O)C[C@@H](O)[C@H](O)CC[C@@H](O)C[C@@H](O)CC(=O)O[C@H]1C)C[C@H](O)[C@H]2C(=O)O	95	0 (inactive)	0 (inactive)	0 (inactive)	0.136 (inactive)	0.15 (inactive)	0.105 (inactive)
